USP30 block: blocks human USP30 ubiquitin-rhodamine cleavage; Q70CQ3; purified USP30, Ub-rhodamine cleavage fluorescence; inhibition, % at 25 µM; hit rate 5.3% among 47,000; AID 1645860
USP17 inh: blocks human USP17 ubiquitin-rhodamine cleavage; A8MUK1; purified USP17, Ub-rhodamine cleavage fluorescence, 3 h; inhibition, % at 50 µM; hit rate 6.5% among 47,000
Target sequence (A8MUK1 whole entry, looked up): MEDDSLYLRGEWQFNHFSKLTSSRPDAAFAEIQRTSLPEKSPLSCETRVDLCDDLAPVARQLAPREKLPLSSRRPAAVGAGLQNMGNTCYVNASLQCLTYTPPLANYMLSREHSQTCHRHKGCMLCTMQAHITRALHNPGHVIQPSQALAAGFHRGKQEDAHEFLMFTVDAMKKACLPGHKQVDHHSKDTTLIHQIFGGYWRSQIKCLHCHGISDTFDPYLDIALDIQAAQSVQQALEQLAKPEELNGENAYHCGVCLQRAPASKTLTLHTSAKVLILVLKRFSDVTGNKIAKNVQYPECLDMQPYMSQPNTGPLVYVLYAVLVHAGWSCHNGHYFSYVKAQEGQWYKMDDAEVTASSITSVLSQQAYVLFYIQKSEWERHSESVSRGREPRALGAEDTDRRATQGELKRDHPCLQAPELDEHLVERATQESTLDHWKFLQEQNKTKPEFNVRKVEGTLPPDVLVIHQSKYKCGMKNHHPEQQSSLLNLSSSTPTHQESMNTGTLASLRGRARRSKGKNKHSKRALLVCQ
OTUD3 block: blocks human OTUD3 ubiquitin-rhodamine cleavage | inhibition, % at 25 µM | purified OTUD3, Ub-rhodamine fluorescence, 2 h | AID 1645858 | Q5T2D3 | hit rate 0.7% among 47,000
USP8 inh: human USP8 deubiquitinase inhibition; P40818; purified USP8, Ub-rhodamine cleavage fluorescence, 30 min; inhibition, % at 20 µM; hit rate 4.2% among 47,000
USP28 block: inhibitors of human USP28 deubiquitinase. Q96RU2. purified USP28, Ub-rhodamine cleavage fluorescence, 30 min. inhibition, % at 25 µM. hit rate 3% among 47,000. AID 1645857
USP10 block: human USP10 deubiquitinase inhibition; Q14694; inhibition, % at 20 µM; purified USP10, Ub-rhodamine fluorescence, 60 min; hit rate 1.1% among 47,000
Starred values were filed as active, the others as inactive; . = no result given. Compounds with a hit are over-represented: about 13% of the library has one in this group of screens. Rule as the data show it: active = inhibition above about 30%; inactive = the rest.

SMILES | USP30 block | USP17 inh | OTUD3 block | USP8 inh | USP28 block | USP10 block
O=C(c1ccccn1)N1CCC2(CC1)CC1(CO2)Nc2ccccc2-n2cccc21 (centres undefined) | -144 | 46* | -22 | 77* | -19 | -7
CC(C)NC(=O)N1CCC(c2cc3c(ncn3C)c(-c3cccnc3)n2)CC1 | -21 | -22 | -2 | -128 | -7 | 4
CC(C)c1ccc(OCC(=O)Nc2nonc2-c2ccccc2)cc1 | 11 | 16 | 7 | 11 | 7 | 10
O=C(c1ccncc1)N1CCC(c2c[nH]c3ccccc23)(c2c[nH]c3ccccc23)CC1 | 4 | 47* | 5 | -13 | 6 | -2
Cn1c(=O)c2c(nc(CN3CCOCC3)n2CCc2ccccc2)n(C)c1=O | 32* | 3 | 5 | 5 | 1 | 4
Cc1ccc(S(=O)(=O)N[C@H](C(=O)N2CCC(C(=O)N[C@@H](Cc3ccccc3)C(=O)O)CC2)C(C)C)cc1 | 32* | 17 | 20 | 23 | 9 | 2
O=C(NC1CCCCC1)c1cccn1Cc1noc(C2CC2)n1 | -14 | -15 | -6 | -7 | -14 | -1
COc1ccc2[nH]c3c(c2c1)CCN1C(=O)N(c2ccc(C(=O)NCc4ccc5c(c4)OCO5)cc2)C(=O)[C@]31C | 8 | 16 | 2 | 24 | 14 | 3
Cc1nn(-c2ccccc2)c2[nH]c(=O)c(CNCc3ccccc3Cl)cc12 | -36 | -4 | -10 | 72* | -1 | 1
Cc1ccc(Cn2nnc(C(=O)N3CCCC3)c2-n2cccc2)cc1 | -31 | 9 | 6 | 18 | 13 | -6
COc1c(O)cc(O)c(C(=O)O)c1C(O)C(C)=O (centres undefined) | -88 | -14 | 8 | -4 | 1 | -4
O=C(Nc1ccc2c(c1)OCCO2)c1cc(-c2ccccn2)nc2ccccc12 | -27 | 2 | -6 | 6 | -11 | -1
Cc1ccc(C(=O)N[C@@H](C)c2nnc3ccccn23)cc1 | 11 | 2 | 10 | -7 | 20 | 2
Cc1cc(=O)[nH]c(C2CN(Cc3ccnc(N4CCCC4)n3)CCO2)n1 (centres undefined) | -27 | -16 | -19 | -14 | -19 | -7
COCCCn1c(C(=O)NCCC(C)C)cc2c(=O)n3ccccc3nc21 | 34* | 32* | 17 | 2 | 21 | 2
Fc1ccc(Cl)cc1-c1nnc(-c2ccc(-n3ccnc3)nc2)o1 | 46* | 48* | 19 | 23 | 16 | 1
CN1C(=O)c2ccccc2OCCCCC[C@H]2[C@@H]1CCCN2C(=O)CN1C(=O)NC2(CCCC2)C1=O | 0 | 4 | -2 | -1 | -3 | 1
O=c1c2cnc3nc(-c4cccnc4)nn3c2ccn1CCc1ccccc1 | 19 | 51* | 2 | 6 | 8 | 1
CC(=O)N1CCc2cc(S(=O)(=O)NC(Cc3ccccc3)C(=O)NCc3ccc4c(c3)OCO4)ccc21 (centres undefined) | 54* | 56* | 17 | 13 | 52* | 11
COc1nc2ccc(C)cc2cc1-c1noc(-c2cccnc2)n1 | -111 | -25 | -25 | -90 | -24 | -9
CCN(c1ccccc1)S(=O)(=O)c1ccc2[nH]cc(C(=O)NCc3cccnc3)c(=O)c2c1 | -1 | 16 | 6 | 38* | 5 | 22
CCc1nc2c(NC(=O)C3CCCCC3)cccn2n1 | 1 | . | 0 | 0 | -8 | 7
O=C(NCc1ccccn1)c1nc[nH]c1C(=O)NCc1ccc2c(c1)OCO2 | 10 | -2 | 8 | -37 | 24 | 2
O=C(Cn1c(=O)n(CCCC(=O)NC2CCN(Cc3ccccc3)CC2)c(=O)c2ccccc21)Nc1cccc(Cl)c1 | -36 | 27 | -6 | -6 | -11 | -9
O=C(O)c1cnn2c3c(cnc12)CCCCCC3 | 2 | -5 | 6 | -1 | 7 | 0
SMILES | USP30 block | USP17 inh | OTUD3 block | USP8 inh | USP28 block | USP10 block
Cc1cccc2cc3c(nc12)N(C(=O)C1CC1)CC3 | -51 | 35* | -4 | -1 | 3 | -5
O=C1NCC2(CCCN(C(=O)Cc3ccsc3)C2)Oc2ccccc21 (centres undefined) | 1 | -2 | -9 | 0 | -15 | -1
O=C(Nc1ccc(Oc2ccccc2)cc1)C1C2C=CC3(O2)C1C(=O)N(C1CC1)C3C(=O)NC1CCCCC1 (centres undefined) | 18 | 10 | 9 | -76 | 11 | 4
COc1cc(-c2nnc(CSc3ccc(C(F)(F)F)cn3)o2)cc(OC)c1OC | 38* | 27 | -1 | 5 | 13 | -6
CCOc1ccc(CC(=O)N2CCCC2c2cc(C)no2)cc1 (centres undefined) | -10 | -8 | -6 | 2 | -11 | 1
CCc1nc(SCC(=O)NC2CCCCC2)c2oc3ccccc3c2n1 | 6 | 0 | -7 | 5 | -7 | 10
Cc1ccc(NC(=O)C2CCCN(S(=O)(=O)N3CCOCC3)C2)c(C)c1 (centres undefined) | -46 | -7 | 5 | 3 | -10 | -1
Cc1ccc(NC(=O)c2c(O)cn(-c3ccccc3)c2O)cc1C | -47 | -10 | -31 | -15 | -14 | -5
O=C(NCc1cccc(Cl)c1)c1sc2ncccc2c1-n1cccc1 | -57 | 16 | 2 | -52 | 31* | 0
N#Cc1ccccc1Cn1c(=O)n(CCCCC(=O)NCCc2ccccc2)c(=O)c2ccccc21 | 19 | 78* | 36* | 9 | 24 | 19
COc1ccc([C@H]2C[C@@H](O)[C@@H](O)[C@@H]2NC(=O)c2cc(C)on2)cc1 | 35* | 9 | 7 | -5 | 1 | 2
COc1ccccc1NC(=O)C(=O)c1cc(C)n(-c2ccccc2Cl)c1C | -36 | -8 | -1 | -12 | 5 | -7
COc1ccc(-c2cc(C(=O)OCC(=O)Nc3cc(C)on3)c3ccccc3n2)cc1OC | -222 | 30* | -39 | -6 | -62 | -6
O=C(Nc1ccc(F)cc1)c1ccc2c(c1)C1C3CCC(C3)C1C(c1ccccc1)N2 (centres undefined) | 32* | 2 | -7 | 8 | 3 | 11
C[C@H](NC(=O)Cc1ccccc1F)c1nc2cc(-c3ccc(F)cc3)ncn2n1 | 35* | 25 | 15 | 12 | 8 | 16
O=C(Cn1c(=O)n(-c2ccc(F)cc2)c(=O)c2oc3ccccc3c21)NC1CCCCC1 | -6 | 17 | 10 | 41* | 6 | 7
Cc1ccc(NC(=O)CNS(=O)(=O)c2cc(-c3noc(C)n3)ccc2C)cc1 | -7 | -32 | -7 | 1 | -6 | 2
Cc1cccc(CSc2nc3c(=O)n(C)c(=O)n(C)c3n2C)c1 | 10 | 2 | -5 | -8 | -8 | 0
CCOC(=O)c1cc2c(ccn2-c2ccc(F)cc2)n1CC(=O)Nc1ccc2c(c1)OCCO2 | 30 | 16 | -1 | 54* | 14 | 37*
CCOc1ccccc1C(=O)Nc1ccc(-c2nccs2)cc1 | 31* | 13 | 0 | -20 | 5 | 5
O=C(N[C@@H](Cc1ccccc1)c1nc2ccccc2[nH]1)c1ccncc1 | -9 | 24 | 5 | 10 | 5 | -2
Cc1c(C(=O)NCc2ccco2)oc2c1/C(=N\O)CCC2 | 3 | 31* | 15 | 8 | 15 | 10

High-throughput results deposited in PubChem BioAssay by Buhrlage Lab, Dana-Farber Cancer Institute and Novartis Institutes for BioMedical Research (Cambridge, Mass).
